Compound activity from PubChem BioAssay.
The list is not random: actives were taken first. Their share in the collection is about 0.52%.
USP2a block: blocks human ubiquitin-specific protease USP2a; O75604; USP2 core, Ub-CHOP2 coupled fluorogenic reporter, 485/531; Potency, µM (highest dose often 38.3 µM), for inactives: at the highest dose activity change, negative = inhibition, usual class: inhibitors; 0.01% of 330,000 active;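 further: plate controls were DMSO wells for no effect and full inhibition by NEM control for full effect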
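USP2 core (10nM final) preincubated 30min RT with compound in 20mM Tris-HCl pH 8.0, 2mM CaCl2, 2mM beta-mercaptoethanol, 0.05% CHAPS; 25nM Ub-CHOP2 plus 25nM reporter substrate added, fluorescence (Ex485/Em531) read after 60min.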
PGK inhibitor: inhibitors of T. brucei phosphoglycerate kinase; PGK/GAPDH coupled, Kinase-Glo luminescence, 60 min; 0.043% of 380,000 active; Potency, µM (doses to about 57.5 µM), inactives show top-dose activity change, negative = inhibition, actives largely listed as inhibitors; AID 602233; P07378; further: nearly all actives have a fitted effect of over 60% in size
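Luminescent ATP detection (Kinase-Glo Plus) follows a 60-minute room-temperature incubation, with wells lacking PGK as controls. Buffer: 100 mM TEA (pH 7.6), 5 mM MgCl2, 0.01% Tween-20. Coupling enzyme GAPDH (100 nM final) supplies unstable 1,3-BPG in-well.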
Tb PFK inh: inhibitors of T. brucei phosphofructokinase. O15648. T. brucei PFK, ADP-Glo luminescence. AID 485367. 0.17% of 330,000 active. Potency, µM (series often up to 57.5 µM), inactives show at the top dose activity, negative = inhibition, usual class: inhibitors;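 further: 0% = uninhibited 1x PFK enzyme wells and -100% = no-enzyme wells; nearly all actives have a fitted effect of over 60% in size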
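Luminescent ADP detection (ADP-Glo, two-step: ATP depletion then ADP-to-ATP conversion for luciferase) reported PFK activity after 45 min room-temperature reaction of 1.25 nM enzyme with 0.5 mM F6P and 0.1 mM ATP at pH 8.0.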
KAT2A inh: GCN5L2 (KAT2A) acetyltransferase inhibition; 0.21% of 390,000 active; GCN5L2 HAT assay, ThioGlo1 CoA-SH fluorescence; Potency, µM (series often up to 58.9 µM), without a hit: top-dose activity change, negative = inhibition, most hits filed as inhibitors; AID 504327
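GCN5L2 (20nM final) in 50mM HEPES, 0.1mM EDTA pH 7.5, 0.01% Tween-20 was preincubated 15 min at room temperature with compound, then given ThioGlo1 (50uM), H3(1-25) peptide (75uM) and acetyl-CoA (70uM); CoA-thiol fluorescence (Ex340/Em540) was read at 0 and 20 min.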
GLS inh: blocks human kidney-isoform glutaminase activity | 0.21% of 410,000 active | O94925 | Potency, µM (doses to about 45.5 µM), for the others: at the highest dose activity change, negative = inhibition, usual class: inhibitors | GLS enzymatic activity, qHTS titration
Target sequence (O94925 whole entry, looked up, canonical isoform): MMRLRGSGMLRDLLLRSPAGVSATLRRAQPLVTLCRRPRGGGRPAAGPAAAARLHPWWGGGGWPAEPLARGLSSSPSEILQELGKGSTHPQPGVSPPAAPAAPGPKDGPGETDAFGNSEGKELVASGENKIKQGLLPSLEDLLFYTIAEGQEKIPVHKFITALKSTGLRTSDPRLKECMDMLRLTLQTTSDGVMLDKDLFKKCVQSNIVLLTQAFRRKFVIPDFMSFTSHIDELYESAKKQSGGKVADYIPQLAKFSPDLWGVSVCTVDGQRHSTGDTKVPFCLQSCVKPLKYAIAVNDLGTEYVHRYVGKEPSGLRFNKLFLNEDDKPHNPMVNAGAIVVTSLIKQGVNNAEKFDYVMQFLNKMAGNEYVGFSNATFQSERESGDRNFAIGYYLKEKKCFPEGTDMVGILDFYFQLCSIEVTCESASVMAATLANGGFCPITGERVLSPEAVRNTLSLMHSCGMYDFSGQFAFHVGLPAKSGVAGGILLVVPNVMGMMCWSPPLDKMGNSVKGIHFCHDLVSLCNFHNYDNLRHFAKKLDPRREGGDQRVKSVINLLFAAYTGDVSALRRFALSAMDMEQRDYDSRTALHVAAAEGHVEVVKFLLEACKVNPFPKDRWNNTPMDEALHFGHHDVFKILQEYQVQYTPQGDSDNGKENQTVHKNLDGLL
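hKGA in 45 mM KH2PO4 pH 8.2, 0.02% Tween-20 with pin-transferred compounds; 1 mM L-glutamine (stock) plus glutamate oxidase/HRP/Amplex Red coupling added. Fluorescence read initially and after 30 min at RT.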
* marks the source's active call; other numbers are inactive results; i = inactive; ? = inconclusive; . = not tested or not shown; ! = not active in a repeat; [ ] = remark or other dose. The call rests on the fitted dose curve; in most records, active means well fitted curve in the direction sought with a large enough effect; inconclusive means small, poorly fitted or top-dose-only effect, or another doubt; inactive means no such curve, though single readings can be large; an effect the other way counts as inactive or inconclusive. Unless noted, on the % scale 0 is the no-effect control and ±100 the full control effect; potency means the concentration at half of the fitted maximal effect.

SMILES | USP2a block | PGK inhibitor | Tb PFK inh | KAT2A inh | GLS inh
CC(C)CCCC(C)CCCC(C)CCCCC(C)CCCC(C)CCCC(C)C (stereo not drawn) | . | . | . | -9% | 1%
CN(CCC#N)C(=O)COC(=O)c1c2c(nc3ccccc13)/C(=C/c1ccco1)CC2 | 2% | ? | ? | ? | 6.3µM*
CC(=O)O[C@]1(C(=O)CO)[C@@H](C)C[C@H]2[C@@H]3CCC4=CC(=O)C=C[C@]4(C)[C@@]3(F)[C@@H](O)C[C@]21C | . | . | . | . | 1%
COc1cc(/C=N/NC(=O)c2cc(O)cc(O)c2)ccc1OC(=O)c1ccccc1 | -2% | 13µM* | -19% | -4% | 13µM*
O=S(=O)(O)c1cc(O)c(N=Nc2ccc(O)cc2O)c2ccccc12 | . | 25µM* | . | . | ?
CC(=O)C1=C(c2ccccc2)NC(=S)NC1c1cc(Cl)c(OC(C)C)c(Cl)c1 (stereo not drawn) | -10% | -2% | 0% | -13% | -6%
Nc1nc2ccc(O)cc2s1 | 0% | i | -4% | 0% | 13µM*
Cc1cccc(C2=NN(c3ccccc3)[C@@H](C(=O)N3CCOC3=O)[C@@H]2c2ccc(Cl)cc2)c1 | -8% | -3% | 3% | ? | 0%
CCOC(=O)c1c(/N=C/c2cccc(C)c2O)sc2c1CCN(C)C2 | 4% | i | 7% | 30% | -1%
COC(=O)c1ccc2c(=O)n(CCCCCC(=O)NCCc3ccccc3)c(=O)[nH]c2c1 | . | -2% | . | 0% | 11µM*
Oc1ccc(/C=N/NC(=S)Nc2cccnc2)c(O)c1 | 4% | -5% | -4% | -3% | 20%
Cc1ccc(CNC(=O)c2nc(-c3ccc(Cl)cc3)n3c2CCCCC3)cc1 | . | -11% | . | -11% | 0%
O=C(O)c1ccccc1N/N=C/c1c(Sc2nnnn2-c2ccccc2)nc2ccccn2c1=O | 3% | -29% | -2% | -6% | 11µM*
CCCCCCCC(=O)CC[C@H]1[C@@H](C/C=C/CCCC(=O)OC(C)C)[C@@H](O)C[C@H]1O | . | . | . | . | -4%
Cc1ccc(S(=O)(=O)c2cc(Nc3ccccc3)ccc2O)cc1 | -1% | 3% | 5% | -4% | 7%
COc1ccc(-c2ccc3c(c2)c(-c2cccs2)c(-c2cc(OC)cc(OC)c2)n3C)cc1 | 0% | 4% | 0% | 20µM* | -1%
O=C(c1ccccc1)c1nc2ccccc2n(CCCn2c(=O)c(C(=O)c3ccccc3)nc3ccccc32)c1=O | 5% | -1% | 5% | -6% | -2%
CCC(C)NC(=O)CNC(=O)c1nn(-c2ccc(OC)c(Cl)c2)c(=O)c2ccccc12 (stereo not drawn) | 3% | . | 2% | -10% | 7%
CCCCNC(=O)NS(=O)(=O)c1ccc(CO)cc1 | . | . | . | 4% | .
COc1ccc(NC(=O)CN(C)C(=O)c2cc(-c3ccco3)nc3ccccc23)cc1 | -2% | ? | ? | 20µM* | ?
Cc1ccc(C(=O)N/N=C\c2ccc(Br)o2)o1 | 2% | -16% | -5% | 2.5µM* | 9%
CC(=O)C(=Cc1cccc(C#N)c1)C(=O)c1ccccc1 | . | . | . | . | 11µM*
C=CC(C)=C[C@@]1(C)SC(=O)C(C)=C1O | . | . | . | 4% | .
Cc1nc(-c2ccc(O)c(O)c2)cs1 | 3% | 1% | -29% | -7%[0.501 µM] | 11µM*
Cc1ccc(Nc2c(-c3ccccc3O)nc3cc(C)ccn23)cc1 | . | 4% | . | 25µM* | 1%
SMILES | USP2a block | PGK inhibitor | Tb PFK inh | KAT2A inh | GLS inh
NC(=S)NNC(=O)Nc1ccc(Cl)c(Cl)c1 | 0% | -7% | 17µM* | -4% | 9%
CCCCCCCCCCCCCCCC(=O)O | . | . | . | -30% | -4%
C=C1c2c(Cl)ccc(O)c2C(O)=C2C(=O)[C@@]3(O)C(O)=C(C(N)=O)C(=O)[C@@H](N(C)C)[C@@H]3[C@@H](O)[C@H]12 | . | . | . | 6.3µM* | ?
O=[N+]([O-])c1cccc(N/N=C/c2cccc(O)c2O)c1 | -3% | 5% | -2% | -3% | 7.9µM*
O=Nc1ccc(O)c2ncccc12 | 2% | -1% | -2% | 0% | 11%
CCn1c(=O)n(CC)c2cc(N3CCCCC3)c(NC(=O)Nc3ccccc3Cl)cc21 | . | 2% | . | -13% | 10%
O=C(N/N=C/c1ccoc1)c1cc(O)cc(O)c1 | -2% | ? | ? | ? | 13µM*
CCc1c(C)c2cc(Cl)c(O)c(CN(CC)CC)c2oc1=O | 1% | i | 0% | -29% | 15%
Cc1c(C)c2cc(Cl)c(O)c(CN(C)C)c2oc1=O | 1% | -1% | 0% | 22µM* | -8%
COc1ccc(-c2csc(N3CCN(C(=O)c4ccco4)CC3)n2)cc1 | 11µM* | -2% | 1% | -9% | 5%
CN(C)c1ncc2nc(-c3ccccc3)c(=O)n(C3CC3)c2n1 | . | . | . | 22µM* | .
O=c1oc(-c2ccc(O)c(O)c2)cc2cc(O)cc(O)c12 | -6% | -7% | ? | -15% | 18µM*
Cc1ccccc1NC(=O)CSc1nnc(-c2ccco2)c(-c2ccco2)n1 | ? | -16% | ? | ? | -27%
O=C(CN1CCN(c2ccccc2F)CC1)NC(=O)NC1CCCCC1 | 2% | 0% | -13% | 1% | 4%
CSc1ccc(CCNC(=O)CCc2c(C)nc3c(-c4ccccc4)c(C)nn3c2C)cc1 | . | -2% | . | -5% | 2%
CCCOc1ccc(NC(=O)CC2C(=O)N(c3ccc(Cl)cc3)C(=O)N2CCc2ccncc2)cc1 (stereo not drawn) | . | -10% | . | -12% | 1%
CC(=O)C1=C(c2ccccc2)NC(=O)NC1c1ccc(O)c(O)c1 (stereo not drawn) | 1% | 2% | -13% | -4% | 10µM*
O=C(Nc1cc(C(=O)Nc2ccc(S(=O)(=O)O)cc2S(=O)(=O)O)cc(C(=O)Nc2ccc(S(=O)(=O)O)cc2S(=O)(=O)O)c1)Nc1cc(C(=O)Nc2ccc(S(=O)(=O)O)cc2S(=O)(=O)O)cc(C(=O)Nc2ccc(S(=O)(=O)O)cc2S(=O)(=O)O)c1 | . | . | . | -20% | .
COc1ccccc1-c1coc2cc(O)ccc2c1=O | . | . | . | 25µM* | .
COc1ccc(CN2C(=O)C(NC(=O)c3ccccc3C)(C(F)(F)F)N=C2c2ccccc2)cc1 (stereo not drawn) | . | -4% | . | -10% | -5%
Cc1cccc(CCNc2ncnc3onc(-c4ccc(Cl)cc4)c23)c1 | . | 2% | . | -2% | 1%
